Assay results published in PubChem BioAssay (NCI).
The panel holds about 79,000 compounds, 15% with a hit somewhere; the sample as a whole holds those more often. Calls of active or inactive are those of the source. No stated cut-off is given here; in the data, active means growth inhibition above about 70%; inactive means the rest.

Legend:
[1] = NCI Yeast Anticancer Drug Screen. Data for the rad50 strain (AID 155);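 further: 0% = growth of vehicle-only cultures of the same strain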; conditions: S. cerevisiae rad50 strain growth inhibition, stronger effect = higher value
Procedure, shortened: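 Compounds were tested on a yeast strain with an engineered DNA damage repair alteration; the reported value is growth inhibition normalised to vehicle treatment.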

[2] = NCI Yeast Anticancer Drug Screen. Data for the mec2-1 strain (AID 157); conditions: S. cerevisiae mec2-1 strain, stronger effect = higher value
Procedure, shortened: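 Growth inhibition is read against vehicle-treated controls after compound exposure of the mec2-1 yeast strain, which is defective in DNA damage repair or cell cycle control.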

[3] = NCI Yeast Anticancer Drug Screen. Data for the sgs1 mgt1 strain (AID 161);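 further: 0% = growth of cultures given vehicle only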; conditions: S. cerevisiae sgs1 mgt1 strain, stronger effect = higher value
Procedure, shortened: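 This yeast growth screen uses a strain with defined DNA-repair lesions; compound-treated growth is compared with vehicle-treated growth.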

[4] = NCI Yeast Anticancer Drug Screen. Data for the cln2 rad14 strain (AID 165);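 further: 0% = growth equal to vehicle treated cultures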; conditions: S. cerevisiae cln2 rad14 strain, stronger effect = higher value
Procedure, shortened: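 Growth inhibition, relative to vehicle-treated controls, is the read-out. The test organism is a yeast strain with defined genetic alterations, cln2 rad14.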

[5] = NCI Yeast Anticancer Drug Screen. Data for the bub3 strain (AID 167); conditions: S. cerevisiae bub3 mutant strain, stronger effect = higher value
Procedure, shortened: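 Growth of a checkpoint-deficient yeast mutant is measured after compound exposure. Values represent inhibition relative to vehicle.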

[6] = NCI Yeast Anticancer Drug Screen. Data for the mlh1 rad18 strain (AID 175); conditions: S. cerevisiae mlh1 rad18 strain growth inhibition, stronger effect = higher value
Procedure, shortened: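 Cells of a genetically altered yeast strain, deficient in DNA damage repair, were treated with compound. Their growth was then compared with that of vehicle-treated cultures to give inhibition.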

[7] = at 5.0 µM (retest, dose inferred, filed as 0.5)
[8] = at 50.0 µM (retest, dose inferred, filed as 5.0)

Row | SMILES | growth inhibition [1, 7] | growth inhibition [1, 8] | growth inhibition ([1]; at 50.0 µM) | growth inhibition [2, 7] | growth inhibition [2, 8] | growth inhibition ([2]; at 50.0 µM) | growth inhibition [3, 7] | growth inhibition [3, 8] | growth inhibition ([3]; at 50.0 µM) | growth inhibition [4, 7] | growth inhibition [4, 8] | growth inhibition ([4]; at 50.0 µM) | growth inhibition [5, 7] | growth inhibition [5, 8] | growth inhibition ([5]; at 50.0 µM) | growth inhibition [6, 7] | growth inhibition [6, 8] | growth inhibition ([6]; at 50.0 µM)
1 | OC1(c2ccccc2)c2ccccc2Sc2ccccc21 | 1% (inactive) | 99% (active) | 99% (active) | 6% (inactive) | 99% (active) | 99.2% (active) | 3% (inactive) | 97% (active) | 99.2% (active) | 8% (inactive) | 99% (active) | 99% (active) | -16% (inactive) | 98% (active) | 99.3% (active) | 7% (inactive) | 97% (active) | 99.1% (active)
2 | CC(C)(C)c1cc2c(c(C(C)(C)C)c1O)CC(=O)O2 | -6% (inactive) | 74% (active) | 27.7% (inactive) | -18% (inactive) | 85% (active) | 45.5% (inactive) | -37% (inactive) | 77% (active) | 57.8% (inactive) | 23% (inactive) | 64% (inactive) | 53.8% (inactive) | -32% (inactive) | 97% (active) | 72.5% (active) | -3% (inactive) | 84% (active) | 73.9% (active)
3 | CCN(CC)c1cccc(OC(=O)Nc2cccc(C(F)(F)F)c2)c1 | 50% (inactive) | 73% (active) | 84% (active) | 37% (inactive) | 73% (active) | 81.2% (active) | 42% (inactive) | 80% (active) | 83.8% (active) | 28% (inactive) | 64% (inactive) | 82.9% (active) | 42% (inactive) | 79% (active) | 87.6% (active) | 44% (inactive) | 88% (active) | 83.4% (active)
4 | CSc1cc(Cl)c(C)cc1S(=O)(=O)NC(=O)Nc1ccc(Cl)cc1 | 25% (inactive) | 97% (active) | 99.1% (active) | 34% (inactive) | 99% (active) | 99% (active) | 24% (inactive) | 97% (active) | 99.5% (active) | 45% (inactive) | 97% (active) | 98.7% (active) | 35% (inactive) | 98% (active) | 98.5% (active) | 29% (inactive) | 99% (active) | 99.3% (active)
5 | CC1CCCC(C)C1=O (centres undefined) | 4% (inactive) | 3% (inactive) | 8.7% (inactive) | -4% (inactive) | 0% (inactive) | -12.2% (inactive) | -7% (inactive) | 3% (inactive) | -13.4% (inactive) | 3% (inactive) | 7% (inactive) | 13.8% (inactive) | 5% (inactive) | 10% (inactive) | 3% (inactive) | 2% (inactive) | 3% (inactive) | -4.35% (inactive)
6 | CCOc1cnn(-c2ccccc2)c(=O)c1SCc1ccc(Cl)c(Cl)c1 | -4% (inactive) | 27% (inactive) | 37.5% (inactive) | -3% (inactive) | 56% (inactive) | 8.95% (inactive) | 2% (inactive) | 73% (active) | 65.8% (inactive) | -11% (inactive) | 44% (inactive) | 53.1% (inactive) | 4% (inactive) | 82% (active) | 40.3% (inactive) | -4% (inactive) | 56% (inactive) | 32.4% (inactive)
7 | O=c1[nH]cc(F)c(=O)n1C1CCCCO1 (centres undefined) | 30% (inactive) | 41% (inactive) | 46% (inactive) | 16% (inactive) | 34% (inactive) | 49.5% (inactive) | 46% (inactive) | 72% (active) | 71% (active) | 46% (inactive) | 49% (inactive) | 12.2% (inactive) | 42% (inactive) | 59% (inactive) | 34.5% (inactive) | 23% (inactive) | 35% (inactive) | 6.85% (inactive)
8 | CCCCCCCCCCCCOP(=O)(N1CC1(C)C)N1CC1(C)C (centres undefined) | 4% (inactive) | 61% (inactive) | 72.7% (active) | 2% (inactive) | 71% (active) | 58.1% (inactive) | 1% (inactive) | 67% (inactive) | 82.8% (active) | 16% (inactive) | 72% (active) | 34.2% (inactive) | 24% (inactive) | 97% (active) | 87.3% (active) | 4% (inactive) | 87% (active) | 80.5% (active)
9 | O=[N+]([O-])c1ccc(Cl)c(C(Nc2nncs2)Nc2nncs2)c1 | -2% (inactive) | 91% (active) | 49.1% (inactive) | 2% (inactive) | 70% (active) | 23.9% (inactive) | -3% (inactive) | 61% (inactive) | 61.7% (inactive) | 18% (inactive) | 84% (active) | 36.3% (inactive) | -5% (inactive) | 92% (active) | 20.4% (inactive) | -13% (inactive) | 84% (active) | 51.8% (inactive)
10 | CN(C)C(=O)c1ccccc1SC(=S)NCc1ccccc1 | 0% (inactive) | 99% (active) | 98.1% (active) | -2% (inactive) | 99% (active) | 91.3% (active) | 2% (inactive) | 93% (active) | 95.8% (active) | -3% (inactive) | 99% (active) | 95.3% (active) | -7% (inactive) | 99% (active) | 88.2% (active) | -3% (inactive) | 98% (active) | 96.6% (active)
11 | CC1CCC(C(C)(C)c2ccc(O)cc2)CC1 (centres undefined) | 0% (inactive) | 97% (active) | 97.7% (active) | -1% (inactive) | 98% (active) | 98.2% (active) | 3% (inactive) | 98% (active) | 98.8% (active) | -6% (inactive) | 96% (active) | 97.6% (active) | -4% (inactive) | 97% (active) | 98.3% (active) | -6% (inactive) | 98% (active) | 98.3% (active)
12 | Cc1c2ccncc2c(C)c2c1sc1ccccc12 | 83% (active) | 94% (active) | 89.5% (active) | 38% (inactive) | 96% (active) | 90% (active) | 43% (inactive) | 94% (active) | 88.8% (active) | 32% (inactive) | 95% (active) | 88.8% (active) | 55% (inactive) | 95% (active) | 84.5% (active) | 77% (active) | 91% (active) | 83.3% (active)
13 | COc1ccc(/C(Cl)=C(\C=O)c2ccc(Cl)cc2)cc1 | 17% (inactive) | 17% (inactive) | -4.05% (inactive) | -10% (inactive) | 2% (inactive) | 7.7% (inactive) | -17% (inactive) | 22% (inactive) | 27.8% (inactive) | 12% (inactive) | 26% (inactive) | -8.85% (inactive) | 18% (inactive) | 54% (inactive) | 28.1% (inactive) | -6% (inactive) | 27% (inactive) | 19.8% (inactive)
14 | OC1CC2CCC(C1)N2CCCN1c2ccccc2Sc2ccc(Cl)cc21 (centres undefined) | 12% (inactive) | 99% (active) | 99% (active) | 13% (inactive) | 80% (active) | 97.2% (active) | -4% (inactive) | 61% (inactive) | 99.1% (active) | -23% (inactive) | 74% (active) | 97.5% (active) | -20% (inactive) | 97% (active) | 99.2% (active) | 10% (inactive) | 97% (active) | 94.4% (active)
15 | CCN(CC)C(=S)Nc1ccc(Cl)cc1 | -144% (inactive) | 67% (inactive) | 98.5% (active) | -50% (inactive) | 49% (inactive) | 97.7% (active) | -62% (inactive) | 63% (inactive) | 97.1% (active) | -85% (inactive) | 40% (inactive) | 98.5% (active) | -65% (inactive) | 45% (inactive) | 95.2% (active) | -122% (inactive) | 74% (active) | 97.4% (active)
16 | CC1CC(N)=NC1C(=O)NCCC#N (centres undefined) | 20% (inactive) | 8% (inactive) | 10.9% (inactive) | 27% (inactive) | 8% (inactive) | 3.25% (inactive) | 38% (inactive) | 17% (inactive) | 64.1% (inactive) | 14% (inactive) | 2% (inactive) | 72% (active) | 25% (inactive) | -12% (inactive) | 62.6% (inactive) | 30% (inactive) | 11% (inactive) | 66.7% (inactive)
17 | COc1ccc2c(c1)nc1ccc(Cl)cc1[n+]2C | -6% (inactive) | 61% (inactive) | 82.2% (active) | 2% (inactive) | 64% (inactive) | 84.1% (active) | -2% (inactive) | 55% (inactive) | 82.2% (active) | -7% (inactive) | 52% (inactive) | 83.1% (active) | 7% (inactive) | 70% (active) | 92.2% (active) | 6% (inactive) | 66% (inactive) | 89% (active)
18 | COc1ccccc1NC(=O)C1=C(C)NC(C)=C(C(=O)Nc2ccccc2OC)C1c1ccccc1[N+](=O)[O-] | 13% (inactive) | 13% (inactive) | 68% (inactive) | 4% (inactive) | 4% (inactive) | 69.1% (inactive) | 2% (inactive) | 2% (inactive) | 60.9% (inactive) | 0% (inactive) | 0% (inactive) | 12% (inactive) | 5% (inactive) | 5% (inactive) | 65.7% (inactive) | 13% (inactive) | 13% (inactive) | 48.4% (inactive)
